According to PubChem BioAssay AID1159506 (National Center for Advancing Translational Sciences (NCATS), 2015):
Over roughly 59,000 sequences, the read-out has its median near -0.00055; the lowest 2% begin near -2. The sample as a whole holds a higher share of the lowest values than the screen did.

Assay: Identification of proteins required for the processing of the EWS-FLI1 nascent transcript;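 note: robust z of luciferase light less the median z of siRNAs with the same seed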
Conditions: TC32 Ewing sarcoma NR0B1-luc vs CMV-luc (EWS-FLI1 target promoter against control promoter), 48 h; screened at 20 nM (by protocol)
Summary of the method: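 Genome-wide siRNA screen (Ambion v4.1, three siRNAs per gene, 20 nM final, RNAiMax) in Ewing sarcoma TC32 cells carrying NR0B1-promoter or CMV-promoter luciferase; OneGlo luciferase read 48 h post-transfection. Data normalized, z-score-MAD transformed and seed-adjusted.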

For UUGGGCUUCUUCCUAAUGC against SLC16A3, which seed-corrected z-score is on record?
The seed-corrected z-score was -0.147.

With UCUUGUGGAUGUAAUAUGC against SIMC1 as the sequence, how does the seed-corrected z-score read?
The seed-corrected z-score was -0.283.

Which seed-corrected z-score does the source give for UCCUUGUCCACAUGGAGAC against CREBZF here?
Its seed-corrected z-score is -1.01.

For UCAUCUAGAAGAAUAUUCU against SGK494, which seed-corrected z-score is on record?
Its seed-corrected z-score is 0.387.

For UAUUCUUCAUUGGUAUCCC against TMEM27, which seed-corrected z-score is on record?
Its seed-corrected z-score is -0.429.

Which seed-corrected z-score does the source give for AAACCUUUUGCAUCUAUGG against GSTA12P here?
The seed-corrected z-score was 0.753.

For UAGGCUUAGAGGUCCCAGC against LACRT, which seed-corrected z-score is on record?
The seed-corrected z-score was 2.39.

With UCUGGUACAUUCGAUAGCG against PTGFRN as the sequence, how does the seed-corrected z-score read?
Its seed-corrected z-score is 0.714.

With UUAGCAUUCCUGGAAUCCG against EIF5B as the sequence, how does the seed-corrected z-score read?
The seed-corrected z-score was -2.11.

Which seed-corrected z-score does the source give for AAGUCUACAAGUGAUCUCU against ATP6V0E2-AS1 here?
The seed-corrected z-score was -2.23.

With UUCCUUGGGCCCUAUAUGU against FAM168A as the sequence, how does the seed-corrected z-score read?
The seed-corrected z-score was -0.129.

With UGAACAUUGAGUAACGAAC against ORAOV1 as the sequence, how does the seed-corrected z-score read?
Its seed-corrected z-score is 0.0373.

Which seed-corrected z-score does the source give for UCUGCUUUCUGUACCCGAC against GATA3-AS1 here?
The seed-corrected z-score was -2.32.

For UCUAGGCUCAGCAAUGACU against CD19, which seed-corrected z-score is on record?
Its seed-corrected z-score is 0.138.

With UCUUUGACAAUAUCAACAG against UBE3D as the sequence, how does the seed-corrected z-score read?
The seed-corrected z-score was -0.267.

For UACAGAAUGGUUGUCUUGC against ARF4, which seed-corrected z-score is on record?
The seed-corrected z-score was 0.573.

With UUUAUAUCCAUAUCCUUUC against PPIC as the sequence, how does the seed-corrected z-score read?
Its seed-corrected z-score is 0.0569.

Which seed-corrected z-score does the source give for AACUGAACAUUUAUAGAGC against MTERF2 here?
The seed-corrected z-score was 1.28.

For AUGGUAGUAAUCGCGGGCG against HSPA12B, which seed-corrected z-score is on record?
The seed-corrected z-score was -2.44.

Which seed-corrected z-score does the source give for UACGUGAGCUUGUACAGCC against MTTP here?
The seed-corrected z-score was -0.0803.

With AAUAUCCCAAUGUUCAUGC against FHDC1 as the sequence, how does the seed-corrected z-score read?
Its seed-corrected z-score is -2.13.

Which seed-corrected z-score does the source give for UUGGAGAUAAGGGUUCUUG against MSTO1 here?
Its seed-corrected z-score is -2.21.

Which seed-corrected z-score does the source give for UGUCAUAUGGGCUUGCUCC against CEP250 here?
Its seed-corrected z-score is -0.255.

For UUUUCGGUAACUCUGCGUG against SPEN, which seed-corrected z-score is on record?
Its seed-corrected z-score is -0.638.

Which seed-corrected z-score does the source give for UGUUGACAAACCAUCUUUC against PDPN here?
The seed-corrected z-score was 0.381.

For UACACUAGCAUUGCACUCC against ARHGEF19, which seed-corrected z-score is on record?
Its seed-corrected z-score is 0.989.

For UCCUUCUUGAGCAGGUUCU against SOX14, which seed-corrected z-score is on record?
Its seed-corrected z-score is -0.364.

For AUGAUGCUAGGGUCGGUGC against E2F2, which seed-corrected z-score is on record?
The seed-corrected z-score was -0.689.

Which seed-corrected z-score does the source give for UGGAUUGUCAACACCAAUG against CCT2 here?
Its seed-corrected z-score is -0.17.

With UAGGUGUGCAUCAUAGUAA against C11orf94 as the sequence, how does the seed-corrected z-score read?
Its seed-corrected z-score is -0.539.

With AUCUGGAUCGCUCAGCUCC against TMEM235 as the sequence, how does the seed-corrected z-score read?
Its seed-corrected z-score is 0.0464.

Which seed-corrected z-score does the source give for UACUCGCUCACCACAAAGG against SRSF4 here?
The seed-corrected z-score was -0.234.

With UAAUCCGUAAAUUCGAUAC against RNF139 as the sequence, how does the seed-corrected z-score read?
The seed-corrected z-score was 0.709.

Which seed-corrected z-score does the source give for UGCUUGCUCGCAAAAGUCC against TSHZ1 here?
The seed-corrected z-score was 0.387.

With AAAGUUGAACUCCUGAUGG against MYT1L-AS1 as the sequence, how does the seed-corrected z-score read?
The seed-corrected z-score was 0.298.

For AUACUUGCGAUAAAGGUGC against CSGALNACT1, which seed-corrected z-score is on record?
The seed-corrected z-score was -1.05.

With UCAGCUUCUACUCCGGUCU against DAPP1 as the sequence, how does the seed-corrected z-score read?
The seed-corrected z-score was -1.25.

Which seed-corrected z-score does the source give for UUUGAUGCCGUCAUCAUCC against TMEM106C here?
The seed-corrected z-score was 0.22.

For UUUUGUGCCUUCGUUAACC against ADAM9, which seed-corrected z-score is on record?
The seed-corrected z-score was -0.742.

For UCUUGUAGCGGAAAAGGCC against DUSP2, which seed-corrected z-score is on record?
Its seed-corrected z-score is 0.0146.

Which seed-corrected z-score does the source give for AUAAGACUGACCUUGGUUG against TFCP2L1 here?
Its seed-corrected z-score is -2.59.

With AUACAUGCAGCUGUGGUUG against GABRB1 as the sequence, how does the seed-corrected z-score read?
The seed-corrected z-score was -1.3.

For UUGUCUUUUACUUCCAUCC against CLEC7A, which seed-corrected z-score is on record?
The seed-corrected z-score was -1.06.

Which seed-corrected z-score does the source give for AAUCUCAUGAGUUGCAACC against MMP26 here?
The seed-corrected z-score was -0.158.

With AAAUCGACUACUGAGAACC against CUL9 as the sequence, how does the seed-corrected z-score read?
The seed-corrected z-score was 0.396.

With AAACCUAAAAAUGCACUCC against MAGEE1 as the sequence, how does the seed-corrected z-score read?
Its seed-corrected z-score is 0.116.

Which seed-corrected z-score does the source give for AACGAUUUUAUCCAAAAUG against FBXO25 here?
Its seed-corrected z-score is 0.881.

Which seed-corrected z-score does the source give for UACCACAUUACACUCGUCU against NPM3 here?
The seed-corrected z-score was 0.156.

For UCCUCCUUGUCCAUGAUGC against CDC42EP4, which seed-corrected z-score is on record?
The seed-corrected z-score was 0.732.

With AACGUGUCACCACAUAUGG against MAPK10 as the sequence, how does the seed-corrected z-score read?
The seed-corrected z-score was -2.05.

With GAAGGUGCAGAUCUGUUUG against SCX as the sequence, how does the seed-corrected z-score read?
The seed-corrected z-score was -2.92.

Which seed-corrected z-score does the source give for UACCGGUCGAGGCUGAUCA against HRH2 here?
Its seed-corrected z-score is -2.03.

Which seed-corrected z-score does the source give for UUCACCAUGACAGCCGAAG against RPL37AP8 here?
Its seed-corrected z-score is -0.494.

With UAAUGCAUCUUCAAAAUUC against LOC730338 as the sequence, how does the seed-corrected z-score read?
The seed-corrected z-score was 0.94.

With UUUGUUUGCACCAGUUGUC against OTUD1 as the sequence, how does the seed-corrected z-score read?
Its seed-corrected z-score is 0.434.

Which seed-corrected z-score does the source give for AAUGAGAUUAUGUUGGUCA against SNX29 here?
The seed-corrected z-score was -1.19.

Which seed-corrected z-score does the source give for UCAGCAAAAACAUCUCACU against OR4Q3 here?
Its seed-corrected z-score is 0.873.

For AAAGCAAAUAGUAUGGUUC against ATG5, which seed-corrected z-score is on record?
Its seed-corrected z-score is 0.522.

With UCAGGUGCAAUUGGGAGCU against TCEB1P3 as the sequence, how does the seed-corrected z-score read?
The seed-corrected z-score was -2.71.

For UUCGAGAAAAGCAGAAUCC against PRORSD1P, which seed-corrected z-score is on record?
The seed-corrected z-score was -0.604.

With UACGUUAGGACGGCUCAGG against RLTPR as the sequence, how does the seed-corrected z-score read?
The seed-corrected z-score was -1.06.

With UCAUUUUCCUCAUAGGUGC against LAMB2 as the sequence, how does the seed-corrected z-score read?
The seed-corrected z-score was -0.564.

With UAUAUGACACCUGCUGUGG against NGFR as the sequence, how does the seed-corrected z-score read?
The seed-corrected z-score was -1.33.

For UAUACUCCCGCACAUAGCC against PI4KA, which seed-corrected z-score is on record?
The seed-corrected z-score was -0.673.

With AGGGUUGACAUGGAACUGC against FITM1 as the sequence, how does the seed-corrected z-score read?
Its seed-corrected z-score is 0.313.

For UAUUGAAUGAUGUGGAGUC against PTCD2, which seed-corrected z-score is on record?
The seed-corrected z-score was 0.667.

With UUACAUCCAAUUGUAAAGG against C5orf22 as the sequence, how does the seed-corrected z-score read?
Its seed-corrected z-score is -2.74.

Which seed-corrected z-score does the source give for AAAGCGACACCUGUCAGUC against IKBKAP here?
The seed-corrected z-score was -0.0431.

For UCAUCCUCCAGGAUCAUGG against ZSCAN2, which seed-corrected z-score is on record?
Its seed-corrected z-score is -0.868.

Which seed-corrected z-score does the source give for UCUUUUUGUAGGUCUCUGC against RCN3 here?
The seed-corrected z-score was -3.02.

With UUGGUGUUGGGCAACUUGU against HOXB4 as the sequence, how does the seed-corrected z-score read?
Its seed-corrected z-score is 0.286.

With UGAUUUCUGACCUCCAUUC against TMEM43 as the sequence, how does the seed-corrected z-score read?
Its seed-corrected z-score is 1.18.

Which seed-corrected z-score does the source give for UAAGGUAAGAGCCUGUGCU against ZNF177 here?
Its seed-corrected z-score is 0.0512.

For UUCAAUGAUAAUAAGGUUG against SF3B3, which seed-corrected z-score is on record?
The seed-corrected z-score was -3.05.

Which seed-corrected z-score does the source give for UGUUUGAUGACAAGGGUUG against POLE2 here?
The seed-corrected z-score was -2.32.

Which seed-corrected z-score does the source give for UAUGGUUAGACCGCUUUCG against KIAA0408 here?
Its seed-corrected z-score is 0.0809.

With UAGAUAAUCUUGAACCUUC against UGP2 as the sequence, how does the seed-corrected z-score read?
The seed-corrected z-score was 0.118.

With AAACCUAAGAAUACAAGUU against SAR1A as the sequence, how does the seed-corrected z-score read?
The seed-corrected z-score was 0.849.

For UGAGUUUGAACCCAAAAGU against IGFL4, which seed-corrected z-score is on record?
The seed-corrected z-score was 1.44.

With UUAGGUUCAACAUCCACAA against SNRPD1 as the sequence, how does the seed-corrected z-score read?
Its seed-corrected z-score is -2.57.

Which seed-corrected z-score does the source give for UCUAAUUCCAGGUAAAUUU against GOLT1B here?
Its seed-corrected z-score is 0.519.

With UCAGCAUCAACAUAAUGCG against TAS2R40 as the sequence, how does the seed-corrected z-score read?
The seed-corrected z-score was -1.07.

For UCAAGUCCGACUUGGAGCG against FAM110A, which seed-corrected z-score is on record?
The seed-corrected z-score was -0.0203.

With UGUAUAACCUGGCUCUCUG against FAM45BP as the sequence, how does the seed-corrected z-score read?
The seed-corrected z-score was -0.888.

With AGAGAAUAAAGAGCUGGAC against TMEM79 as the sequence, how does the seed-corrected z-score read?
The seed-corrected z-score was 0.267.
